# Laboratory results: the supplement of paper PMC11732987, “Enantioselective OTUD7B fragment discovery through chemoproteomics screening and high-throughput optimisation” (Communications Chemistry, 2025)
# Values without a mark were called inactive.
# Columns and labels:
# Test in all cases: log2 ratio of Biotin-Ahx-Ub-VS probe labelling (fragment/DMSO); higher = less target engagement (more negative = stronger competition), active = hit call of the paper (q ≤ 0.05, log2 ratio ≤ -1)
# Conditions in all cases: compound concentration: 200 uM; treatment time: 3 h
# [1] = biological target: T1, OTUD6B (UniProt Q8N6M0)
# T1 sequence (whole entry): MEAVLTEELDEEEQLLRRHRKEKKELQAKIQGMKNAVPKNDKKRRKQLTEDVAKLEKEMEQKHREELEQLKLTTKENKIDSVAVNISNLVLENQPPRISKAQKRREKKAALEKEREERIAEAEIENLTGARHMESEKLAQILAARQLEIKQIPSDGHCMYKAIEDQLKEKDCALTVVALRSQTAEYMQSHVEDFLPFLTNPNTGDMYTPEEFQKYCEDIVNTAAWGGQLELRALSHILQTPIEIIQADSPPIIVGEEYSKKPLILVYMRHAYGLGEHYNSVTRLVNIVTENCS
# Summary of the method: (§1)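 Fragment (200 µM) or vehicle was incubated for 3 h with triplicate HEK293T lysate samples of 495 µg, which were then treated with Biotin-Ahx-Ub-VS at 0.5 µM final for 1 h. Labelled DUBs were enriched on NeutrAvidin, digested with LysC and trypsin, and analysed by diaPASEF LC-MS/MS. Values are average log2 fragment/vehicle ratios from an unpaired t-test on global-median-normalised Spectronaut label-free quantities, using proteins with ≥2 unique peptides.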
# [2] = biological target: T2, OTUD7B (UniProt Q6GQQ9)
# T2 sequence (whole entry): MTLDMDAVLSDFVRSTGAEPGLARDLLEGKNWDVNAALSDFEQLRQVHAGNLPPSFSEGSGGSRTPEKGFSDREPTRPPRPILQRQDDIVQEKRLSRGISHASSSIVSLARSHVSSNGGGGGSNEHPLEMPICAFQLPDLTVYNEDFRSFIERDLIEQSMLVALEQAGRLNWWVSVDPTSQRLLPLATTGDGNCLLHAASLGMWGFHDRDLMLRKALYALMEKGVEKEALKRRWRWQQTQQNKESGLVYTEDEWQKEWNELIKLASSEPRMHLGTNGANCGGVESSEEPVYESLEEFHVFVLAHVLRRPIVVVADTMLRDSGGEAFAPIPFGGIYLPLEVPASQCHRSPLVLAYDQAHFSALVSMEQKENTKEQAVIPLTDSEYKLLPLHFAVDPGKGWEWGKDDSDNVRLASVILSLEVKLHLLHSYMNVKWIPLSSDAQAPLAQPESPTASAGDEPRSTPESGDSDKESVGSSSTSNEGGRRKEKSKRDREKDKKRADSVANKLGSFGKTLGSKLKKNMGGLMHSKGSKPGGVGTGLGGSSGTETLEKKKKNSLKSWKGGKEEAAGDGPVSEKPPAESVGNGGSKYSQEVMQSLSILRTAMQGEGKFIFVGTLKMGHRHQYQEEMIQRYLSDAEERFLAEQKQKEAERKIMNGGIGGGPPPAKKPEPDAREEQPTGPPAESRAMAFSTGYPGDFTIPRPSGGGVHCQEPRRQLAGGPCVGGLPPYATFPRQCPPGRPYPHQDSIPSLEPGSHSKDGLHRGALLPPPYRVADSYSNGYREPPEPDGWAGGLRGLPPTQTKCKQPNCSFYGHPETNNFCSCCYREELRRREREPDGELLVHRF
# Summary of the method: as §1
# [3] = biological target: PRPF8 (UniProt Q6P2Q9)
# Summary of the method: as §1
# [4] = biological target: T3, PSMD7 (UniProt P51665)
# T3 sequence (whole entry): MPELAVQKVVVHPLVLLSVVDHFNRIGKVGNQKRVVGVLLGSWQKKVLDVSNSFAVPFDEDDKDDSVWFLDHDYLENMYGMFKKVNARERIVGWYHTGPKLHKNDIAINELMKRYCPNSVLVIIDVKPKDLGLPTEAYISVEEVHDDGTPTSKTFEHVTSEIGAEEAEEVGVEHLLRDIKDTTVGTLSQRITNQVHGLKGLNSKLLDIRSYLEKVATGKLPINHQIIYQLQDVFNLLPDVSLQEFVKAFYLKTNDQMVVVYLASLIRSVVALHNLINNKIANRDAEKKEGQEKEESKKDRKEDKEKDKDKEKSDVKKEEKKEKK
# Summary of the method: as §1
# [5] = biological target: UCHL1 (UniProt P09936)
# Chain of UCHL1 (P09936 whole entry, looked up): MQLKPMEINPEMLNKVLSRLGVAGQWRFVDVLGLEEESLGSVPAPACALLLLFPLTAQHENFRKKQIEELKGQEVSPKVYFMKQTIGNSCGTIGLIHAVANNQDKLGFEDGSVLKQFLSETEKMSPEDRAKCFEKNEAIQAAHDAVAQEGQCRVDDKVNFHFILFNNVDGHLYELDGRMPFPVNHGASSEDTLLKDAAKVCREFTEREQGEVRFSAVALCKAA
# Summary of the method: as §1
# [6] = biological target: T4, UCHL3 (UniProt P15374)
# T4 sequence (whole entry): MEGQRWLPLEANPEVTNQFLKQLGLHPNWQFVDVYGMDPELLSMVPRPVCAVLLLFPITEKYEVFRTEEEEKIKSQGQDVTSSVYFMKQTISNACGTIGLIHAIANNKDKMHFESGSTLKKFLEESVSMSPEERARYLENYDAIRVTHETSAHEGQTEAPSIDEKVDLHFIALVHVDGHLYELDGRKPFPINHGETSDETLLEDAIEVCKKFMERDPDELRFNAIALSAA
# Summary of the method: as §1
# [7] = biological target: T5, UCHL5 (UniProt Q9Y5K5)
# T5 sequence (whole entry): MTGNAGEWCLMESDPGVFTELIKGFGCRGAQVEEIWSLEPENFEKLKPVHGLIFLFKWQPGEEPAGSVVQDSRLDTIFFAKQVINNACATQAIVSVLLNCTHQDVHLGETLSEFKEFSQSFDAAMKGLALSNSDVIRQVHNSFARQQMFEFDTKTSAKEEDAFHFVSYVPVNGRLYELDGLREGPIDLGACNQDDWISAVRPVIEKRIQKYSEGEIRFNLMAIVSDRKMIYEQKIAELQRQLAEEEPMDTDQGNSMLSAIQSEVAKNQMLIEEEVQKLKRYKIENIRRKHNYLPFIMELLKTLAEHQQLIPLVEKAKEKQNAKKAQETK
# Summary of the method: as §1
# [8] = biological target: USP10 (UniProt Q14694)
# Chain of USP10 (Q14694 whole entry): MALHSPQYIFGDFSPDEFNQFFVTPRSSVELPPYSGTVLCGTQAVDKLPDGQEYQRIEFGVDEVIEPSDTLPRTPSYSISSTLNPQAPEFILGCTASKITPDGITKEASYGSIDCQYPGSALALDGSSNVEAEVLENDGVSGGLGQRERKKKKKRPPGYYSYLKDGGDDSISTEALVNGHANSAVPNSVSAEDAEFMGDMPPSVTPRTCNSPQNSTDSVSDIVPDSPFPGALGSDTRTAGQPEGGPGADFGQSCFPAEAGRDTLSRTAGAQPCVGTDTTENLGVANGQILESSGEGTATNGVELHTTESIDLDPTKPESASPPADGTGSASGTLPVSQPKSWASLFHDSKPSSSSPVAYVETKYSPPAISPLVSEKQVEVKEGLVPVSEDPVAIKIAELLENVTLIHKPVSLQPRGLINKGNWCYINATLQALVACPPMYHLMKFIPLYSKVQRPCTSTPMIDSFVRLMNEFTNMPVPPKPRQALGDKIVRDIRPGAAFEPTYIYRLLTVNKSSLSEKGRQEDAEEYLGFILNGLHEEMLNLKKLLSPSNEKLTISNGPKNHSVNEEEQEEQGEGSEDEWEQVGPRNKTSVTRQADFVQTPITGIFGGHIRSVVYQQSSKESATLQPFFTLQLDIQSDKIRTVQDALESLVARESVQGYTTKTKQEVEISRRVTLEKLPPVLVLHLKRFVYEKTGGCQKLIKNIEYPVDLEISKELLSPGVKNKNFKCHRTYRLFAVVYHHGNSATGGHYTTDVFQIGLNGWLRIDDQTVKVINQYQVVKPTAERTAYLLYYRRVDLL
# Summary of the method: as §1
# [9] = biological target: T6, USP15 (UniProt Q9Y4E8)
# T6 sequence (whole entry): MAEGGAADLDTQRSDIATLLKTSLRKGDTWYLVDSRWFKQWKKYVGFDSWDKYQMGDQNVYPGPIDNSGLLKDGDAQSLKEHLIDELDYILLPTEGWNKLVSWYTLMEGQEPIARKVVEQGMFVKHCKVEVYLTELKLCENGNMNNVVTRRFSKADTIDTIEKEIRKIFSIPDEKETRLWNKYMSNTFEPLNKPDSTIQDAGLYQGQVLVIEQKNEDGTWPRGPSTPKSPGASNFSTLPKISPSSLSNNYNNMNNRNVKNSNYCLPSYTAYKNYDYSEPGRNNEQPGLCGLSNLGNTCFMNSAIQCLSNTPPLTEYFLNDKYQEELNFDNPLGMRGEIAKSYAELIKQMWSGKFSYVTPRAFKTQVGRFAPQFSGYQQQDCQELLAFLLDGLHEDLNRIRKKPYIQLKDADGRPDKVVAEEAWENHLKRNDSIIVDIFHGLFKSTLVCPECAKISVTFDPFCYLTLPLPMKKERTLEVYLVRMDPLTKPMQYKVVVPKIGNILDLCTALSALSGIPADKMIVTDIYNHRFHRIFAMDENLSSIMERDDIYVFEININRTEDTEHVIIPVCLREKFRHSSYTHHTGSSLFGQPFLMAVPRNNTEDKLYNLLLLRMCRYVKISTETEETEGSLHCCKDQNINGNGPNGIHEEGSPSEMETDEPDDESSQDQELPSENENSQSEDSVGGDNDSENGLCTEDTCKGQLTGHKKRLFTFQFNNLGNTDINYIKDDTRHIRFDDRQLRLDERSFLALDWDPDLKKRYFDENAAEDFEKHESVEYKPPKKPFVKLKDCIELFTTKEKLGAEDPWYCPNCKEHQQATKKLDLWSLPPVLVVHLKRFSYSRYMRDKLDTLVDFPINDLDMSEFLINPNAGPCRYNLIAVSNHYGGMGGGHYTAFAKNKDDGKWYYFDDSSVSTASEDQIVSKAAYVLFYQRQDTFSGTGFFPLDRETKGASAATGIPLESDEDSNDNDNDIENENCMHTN
# Summary of the method: as §1
# [10] = biological target: USP16 (UniProt Q9Y5T5)
# Chain of USP16 (Q9Y5T5 whole entry, looked up): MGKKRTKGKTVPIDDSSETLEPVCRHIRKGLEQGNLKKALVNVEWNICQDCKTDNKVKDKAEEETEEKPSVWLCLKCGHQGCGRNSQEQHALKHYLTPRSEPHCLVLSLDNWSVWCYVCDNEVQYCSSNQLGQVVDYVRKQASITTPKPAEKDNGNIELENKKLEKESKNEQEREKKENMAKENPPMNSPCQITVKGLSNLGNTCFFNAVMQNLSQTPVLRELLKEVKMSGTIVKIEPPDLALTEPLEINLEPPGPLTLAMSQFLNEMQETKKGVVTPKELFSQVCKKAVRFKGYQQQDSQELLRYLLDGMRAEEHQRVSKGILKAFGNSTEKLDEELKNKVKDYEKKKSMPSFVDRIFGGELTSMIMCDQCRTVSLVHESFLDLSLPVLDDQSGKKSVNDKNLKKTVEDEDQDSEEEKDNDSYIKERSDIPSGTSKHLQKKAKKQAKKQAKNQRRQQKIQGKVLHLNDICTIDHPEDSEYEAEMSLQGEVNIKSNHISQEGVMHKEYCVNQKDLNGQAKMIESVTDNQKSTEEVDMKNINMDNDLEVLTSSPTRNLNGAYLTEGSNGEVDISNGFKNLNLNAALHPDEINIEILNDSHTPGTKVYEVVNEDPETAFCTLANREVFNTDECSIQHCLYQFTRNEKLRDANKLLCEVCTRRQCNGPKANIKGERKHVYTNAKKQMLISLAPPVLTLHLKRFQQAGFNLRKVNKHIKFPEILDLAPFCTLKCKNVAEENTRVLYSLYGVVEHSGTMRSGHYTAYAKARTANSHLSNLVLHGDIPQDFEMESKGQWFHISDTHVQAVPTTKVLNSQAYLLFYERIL
# Summary of the method: as §1
smiles,measurement,setting,value
Cn1cc(CN(Cc2ccc(Cl)cc2)C(=O)CCl)cn1,log2 ratio of Biotin-Ahx-Ub-VS probe labelling,[1],-0.0472
same,log2 ratio of Biotin-Ahx-Ub-VS probe labelling,[2],-0.238
same,log2 ratio of Biotin-Ahx-Ub-VS probe labelling,[3],0.208
same,log2 ratio of Biotin-Ahx-Ub-VS probe labelling,[4],0.0391
same,log2 ratio of Biotin-Ahx-Ub-VS probe labelling,[5],-0.602
same,log2 ratio of Biotin-Ahx-Ub-VS probe labelling,[6],0.113
same,log2 ratio of Biotin-Ahx-Ub-VS probe labelling,[7],-0.221
same,log2 ratio of Biotin-Ahx-Ub-VS probe labelling,[8],-0.0261
same,log2 ratio of Biotin-Ahx-Ub-VS probe labelling,[9],-0.272
same,log2 ratio of Biotin-Ahx-Ub-VS probe labelling,[10],-1.17 (active)
